Screens (PubChem BioAssay)
MARV entry inh: Marburg virus entry inhibition; Marburg virus pseudotype entry/binding inhibition, cell-based; Potency, µM (series often up to 49.2 µM), inactives show at the highest dose activity change, negative = inhibition, actives largely listed as inhibitors; actives 6.5% (n = 18,000); AID 720532
Lassa entry: blocks Lassa virus binding or cell entry; Lassa virus pseudotyped entry inhibition, cell-based qHTS; Potency, µM (doses to about 49.2 µM), inactives show at the top dose activity change, negative = inhibition, hits mostly inhibitors; actives 4.1% (n = 18,000); AID 720533
The depositor's hits bear a star; ! = not active in a repeat; [ ] = another dose, or the depositor's remark. Sampled rows, rich in hits. Any-hit rate of the full collection: about 7.1%. The call rests on the fitted dose curve; tested in HEK293 cells. On the % scale 0 is the no-effect control and ±100 the full control effect; potency means the concentration at half of the fitted maximal effect.

Screening CN1CCCC[C@@H]1CCN1c2ccccc2Sc2ccc(S(C)=O)cc21 (some centres undefined) returned MARV entry inh inconclusive and Lassa entry 0%[17.8 µM].
`CCN(CC)CCO[C@H]1CC[C@@]2(C)C(=CC[C@@H]3[C@H]2CC[C@]2(C)C(=O)CC[C@H]32)C1` gave MARV entry inh 13µM* and Lassa entry -23%.
For O=C(NCc1nnc2n1CCN(Cc1cc(F)cc(F)c1)CC2)c1cccc(F)c1 the results were MARV entry inh 5µM* and Lassa entry inconclusive.
`C[C@H]1[C@H]2CC[C@H]3C4CC=C5C[C@@H](N(C)C)CC[C@]5(C)C4CC[C@]23CN1C` (some centres undefined) gave MARV entry inh 11µM* and Lassa entry -26%.
Screening OC(c1ccccc1)(c1ccccc1)C1CCNCC1 returned MARV entry inh -25%[17.8 µM] and Lassa entry -1%[17.8 µM].
For CC(C)C[C@H](NC(=O)[C@@H](N)Cc1ccccc1)C(=O)N[C@@H](Cc1ccccc1)C(=O)N[C@@H](CCC(N)=O)C(=O)N1CCC[C@H]1C(=O)N[C@@H](CCC(N)=O)C(=O)N[C@@H](CCCN=C(N)N)C(=O)N[C@@H](Cc1ccccc1)C(N)=O the results were MARV entry inh -1% and Lassa entry 3%.
For Cc1cc(NS(=O)(=O)c2ccc(N)cc2)nc(C)n1 the results were MARV entry inh 2% and Lassa entry -2%.
`C=CC1(O)C(OC)=CC2C(=O)C1C(c1ccccc1)C2C` (centres undefined) gave MARV entry inh 14%[8.59 µM].
`NC[C@@H](O)c1ccc(O)c(O)c1` gave MARV entry inh inconclusive and Lassa entry 8%.
`Nc1cccc2c(N)cccc12` gave MARV entry inh 3%[107 µM] and Lassa entry -7%[107 µM].
Screening Cc1ccc(CN2CC(N3CCN(Cc4cccc(C)c4)CC3)CS2(=O)=O)cc1 (centres undefined) returned MARV entry inh 20% and Lassa entry 10%.
Screening C=CCCC1(C(=O)c2ccccc2)C(=O)C(CC=C(C)C)=C(OC)C(CC=C(C)C)(CCC=C(C)C)C1=O (centres undefined) returned MARV entry inh -1%[8.59 µM].
For COC1[C@@H](O[C@@H]2O[C@H](C)[C@@H](O[C@H]3C[C@@](C)(O)[C@H](OC(=O)CC(C)C)[C@H](C)O3)[C@H](N(C)C)[C@H]2O)[C@@H](CC=O)C[C@@H](C)[C@@H](O)/C=C/C=C/C[C@@H](C)OC(=O)C[C@H]1OC(C)=O (some centres undefined) the results were MARV entry inh 7%[17.8 µM] and Lassa entry 9%[17.8 µM].
Screening N#Cc1ccccc1OC[C@H](O)CNCCNC(=O)Nc1ccccc1 returned MARV entry inh -3% and Lassa entry -7%.
Screening CCCC=CC1C(=O)[C@@H]2O[C@H]2C2(OCC(CC)(CC)CO2)C1CO (some centres undefined) returned MARV entry inh -11%[8.59 µM] and Lassa entry 0%[8.59 µM].
`CCCCCCCCCC[N+](C)(C)CCCCCCCCCC` gave MARV entry inh inconclusive and Lassa entry 25µM*.
`COC(=O)[C@@H]1CCCN1C(=O)c1c(OC)cc(=O)n2c1CCN(Cc1ccc3nsnc3c1)CC2` gave MARV entry inh 2% and Lassa entry -2%.
C[C@@]12C=CC(=O)C=C1CC[C@H]1[C@H]3CC[C@](O)(C(=O)CO)[C@]3(C)CC(=O)[C@@H]12 was read as MARV entry inh 6%[17.8 µM] and Lassa entry 19%[17.8 µM].
`C[C@@H]1CC[C@@]2(OC1)OC1CC3C4CC=C5CC(O)CCC5(C)C4CCC3(C)C1[C@@H]2C` (some centres undefined) gave MARV entry inh 1% and Lassa entry -7%.
`COc1cc(-c2cc(C)c3c(OC)ccc(OC)c3n2)cc2c1OCCN(C(=O)C(C)c1n[nH]c(=O)c3ccccc13)C2` (centres undefined) gave MARV entry inh 3% and Lassa entry -7%.
O=C(OCc1cn([C@H]2CN(C(=O)C3CCCCC3)[C@@H](c3ccccc3)C[C@H]2O)nn1)c1ccccc1 was read as MARV entry inh inconclusive and Lassa entry -28%.
For CC(C)N1CCN(c2ccc(C(=O)c3c(-c4ccc(O)cc4)sc4cc(O)ccc34)cc2)CC1 the results were MARV entry inh 5µM* and Lassa entry inconclusive.
For CC[C@@]1(O)C(=O)OCc2c1cc1n(c2=O)Cc2cc3cc(O)ccc3nc2-1 the results were MARV entry inh inconclusive and Lassa entry 0.11µM*.
C=C1C2CC[C@]3(CCC4[C@@]5(C)CCC[C@@]4(CN(CCO)C5)[C@@H]3C2)[C@@H]1O (some centres undefined) was read as MARV entry inh inconclusive and Lassa entry -15%.
Fc1ccc(C(c2ccc(F)cc2)N2CCN(C/C=C\c3ccccc3)CC2)cc1 was read as MARV entry inh 14µM* and Lassa entry inconclusive.
For CN(C)CC/C=C1/c2ccccc2Sc2ccc(Cl)cc21 the results were MARV entry inh 18µM* and Lassa entry inconclusive.
`CCOC(=O)C1=C(C)NC(C)=C(C(=O)OC)C1c1cccc([N+](=O)[O-])c1` (centres undefined) gave MARV entry inh 14µM*! and Lassa entry inconclusive.
For Cc1ccccc1OC[C@H](O)CO the results were MARV entry inh -4%[17.8 µM] and Lassa entry 0%[17.8 µM].
`CCC(=O)OC(OP(=O)(CCCCc1ccccc1)CC(=O)N1C[C@H](C2CCCCC2)C[C@H]1C(=O)O)C(C)C` (some centres undefined) gave MARV entry inh 24% and Lassa entry -5%.
`CN1CC[C@@H]2CN3CCc4cccc(c43)[C@H]2C1` gave MARV entry inh inconclusive and Lassa entry -6%.
C[C@@H](COc1ccccc1)N(CCCl)Cc1ccccc1 was read as MARV entry inh -28%[17.8 µM] and Lassa entry 20%[17.8 µM].
O=C(O[C@@H]1Cc2c(O)cc(O)cc2OC1c1ccc(O)c(O)c1)c1cc(O)c(O)c(O)c1 (some centres undefined) was read as MARV entry inh 13µM* and Lassa entry 6%.
`COC(=O)C1=C(C)N(Cc2ccccc2)C(=S)NC1c1ccccc1` (centres undefined) gave MARV entry inh 6%[8.59 µM] and Lassa entry 0%[8.59 µM].
`COc1ccc(S(=O)(=O)N(CCO)c2ccccc2CN(C)CC=Cc2ccc(Cl)cc2)cc1` gave MARV entry inh 10µM* and Lassa entry 11µM*.
C=CCOC(=O)N[C@@H](c1cccc(OC)c1)[C@@H](C)C=CCC(=O)O was read as MARV entry inh 7%[8.59 µM] and Lassa entry 14%[8.59 µM].
`Clc1ccc(Cn2c(CN3CCCC3)nc3ccccc32)cc1` gave MARV entry inh -18%[17.8 µM] and Lassa entry 4%[17.8 µM].
O=C1C=CC2=C3c4cc(O)c(O)cc4CC3(O)COC2=C1O (centres undefined) was read as MARV entry inh 3.2µM* and Lassa entry -16%.
For COc1cc(C(=O)OC2C[C@H]3CC[C@@H](C2)N3C)ccc1O (some centres undefined) the results were MARV entry inh 5%[17.8 µM] and Lassa entry 2%[17.8 µM].
CC1(C)C(=O)C=C[C@@]2(C)C1=C(O)C(=O)[C@@]1(C)C2CC[C@@]2(C)C(c3ccoc3)C[C@H]3O[C@@]321 (some centres undefined) was read as MARV entry inh 5µM* and Lassa entry 11µM*.
`COc1cccc(C(=O)CCN[C@@H](C)[C@H](O)c2ccccc2)c1` gave MARV entry inh -6% and Lassa entry -1%.
CC1O[C@@H](OC2CC[C@@]3(C=O)C4CC[C@]5(C)C(C6=CC(=O)OC6)CC[C@@]5(O)C4CC[C@]3(O)C2)C(O)C(O)C1O (some centres undefined) was read as MARV entry inh 0.2µM* and Lassa entry 0.25µM*.
CC12CCC3c4ccc(O)cc4CCC3C1CCC2O (centres undefined) was read as MARV entry inh 4% and Lassa entry inconclusive.
Screening C=CC[C@@H]1C=CC(ON=C(C)CCC(=O)OC[C@H]2O[C@H](C#Cc3ccccc3)C=C[C@H]2Oc2ccc(C)cc2)[C@H](CO)O1 (some centres undefined) returned MARV entry inh 29%[8.59 µM] and Lassa entry -19%[8.59 µM].
For O=C(c1cnsn1)N1CCOc2ccc(CN3CCOCC3)cc2C1 the results were MARV entry inh -11% and Lassa entry 0%.
